From PubChem BioAssay (NCI)
Compounds without any hit were thinned out: in the full panel of roughly 83,000, 20% have a hit.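 The test compound was applied at a single concentration to cells in 96-well plates for 48 hours, and percent growth was recorded.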 Activity calls are given as the source filed them. Rule for the calls: active = growth percent below 10; inactive = the rest.

What follows are compounds tested on MDA-MB-468 breast (assay: NCI-60 one-dose screen, 48 h (100 = growth as untreated, 0 = no growth, -100 = all killed)). Details: 10 µM unless noted.

Row | SMILES | growth
1 | Cc1cccc(N2C(=O)/C(=C/C(Cl)=C/c3ccc([N+](=O)[O-])cc3)SC2=S)c1C | 11.6% (inactive)
2 | O=C(/C=C/c1cccc(O)c1)c1cccc(-n2cc(-c3ccccc3)[nH]c2=O)c1 | 73.4% (inactive)
3 | Oc1cc2ccccc2c(-c2c(O)c(O)cc3ccccc23)c1O | 26.6% (inactive)
4 | OC1(c2ccccc2)c2ccccc2N(c2ccccc2)c2ccc(Cl)cc21 (stereo unspecified) | -75.3% (active)
5 | O=C1C(Nc2ccccn2)=C(I)C(=O)c2ncccc21 | -70.1% (active)
6 | COP(=O)(OC)C(C)(C)CC(=O)CC(C#N)(C#N)C(C#N)C#N | 104% (inactive)
7 | OCc1cnccc1NCCCCOc1ccc(Oc2ccccc2)cc1 | 30.5% (inactive)
8 | C[C@@H]1CC[C@@H]2[C@@H]1[C@H](OC(=O)/C=C/c1ccccc1)[C@]1(C3CCCCC3)C[C@@H](OC(=O)CO)[C@@]2(C)O1 | 74.1% (inactive)
9 | CSc1nc2ccc(C)cc2cc1/C=N/O | 101% (inactive)
10 | COc1ccc(Nc2nn3c(C)cc(C)nc3c2C(=O)Nc2ccc(C)cc2)c(OC)c1 | 91.6% (inactive)
11 | C[C@]12C[C@H]1CC[C@]1(C)[C@@H]2CC[C@@]23C[C@H](CC[C@H]21)[C@@](O)(CO)C3 | 82.3% (inactive)
